# Paper PMC11006913
# Where a chain is given by its changes, count along the chain named.
# Legend:
# Experiment in all cases: PBM; 200 nM protein, PBS
# Settings in all cases: dsDNA, one strand shown
# VAX1 [1] = biological target: VAX1 (Homo sapiens, UniProt Q5SQQ9 86-172)
# VAX1 [2] = biological target: VAX1 (Homo sapiens, UniProt Q5SQQ9 86-172, T142I)
# VAX1 [3] = biological target: VAX1 (Homo sapiens, UniProt Q5SQQ9 86-172, K157R)
# NKX2-6 [4] = biological target: T1, NKX2-6 (Homo sapiens, UniProt A6NCS4 118-204)
# T1 sequence: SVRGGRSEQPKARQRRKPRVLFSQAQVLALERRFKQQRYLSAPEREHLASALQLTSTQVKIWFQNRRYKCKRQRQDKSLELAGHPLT
# NKX2-6 [5] = biological target: T2, NKX2-6 (Homo sapiens, UniProt A6NCS4 118-204, F151L)
# T2 sequence: T1 sequence with F34L
# Chain of VAX1 (Homo sapiens, UniProt Q5SQQ9 86-172, K157R) (Q5SQQ9 86-172 K157R): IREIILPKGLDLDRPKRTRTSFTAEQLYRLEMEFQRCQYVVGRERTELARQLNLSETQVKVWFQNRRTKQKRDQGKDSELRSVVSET
# Chain of VAX1 (Homo sapiens, UniProt Q5SQQ9 86-172, T142I) (Q5SQQ9 86-172 T142I): as the sequence (Q5SQQ9 86-172 K157R) above, with T57I, R72K counted along it
# Chain of VAX1 (Homo sapiens, UniProt Q5SQQ9 86-172) (Q5SQQ9 86-172): as the sequence (Q5SQQ9 86-172 K157R) above, with R72K counted along it
sequence,measurement,setting,value
CGCTCGGC,binding signal,VAX1 [1],"6.93 upbm affinity estimate (log intensity, higher = more binding, comparable within an allelic series)"
same,binding signal,VAX1 [2],"6.99 upbm affinity estimate (log intensity, higher = more binding, comparable within an allelic series)"
same,binding signal,VAX1 [3],"6.71 upbm affinity estimate (log intensity, higher = more binding, comparable within an allelic series)"
AAGGGTCA,binding signal,NKX2-6 [4],"11.8 upbm affinity estimate (log intensity, higher = more binding, comparable within an allelic series)"
same,binding signal,NKX2-6 [5],"10 upbm affinity estimate (log intensity, higher = more binding, comparable within an allelic series)"
GCCCGCGC,binding signal,NKX2-6 [4],"9.29 upbm affinity estimate (log intensity, higher = more binding, comparable within an allelic series)"
same,binding signal,NKX2-6 [5],"9.27 upbm affinity estimate (log intensity, higher = more binding, comparable within an allelic series)"
CAGATCCC,binding signal,NKX2-6 [4],"9.68 upbm affinity estimate (log intensity, higher = more binding, comparable within an allelic series)"
same,binding signal,NKX2-6 [5],"9.49 upbm affinity estimate (log intensity, higher = more binding, comparable within an allelic series)"
GGCACAGA,binding signal,NKX2-6 [4],"9.3 upbm affinity estimate (log intensity, higher = more binding, comparable within an allelic series)"
same,binding signal,NKX2-6 [5],"9.37 upbm affinity estimate (log intensity, higher = more binding, comparable within an allelic series)"
ACGCATCC,binding signal,NKX2-6 [4],"9.51 upbm affinity estimate (log intensity, higher = more binding, comparable within an allelic series)"
same,binding signal,NKX2-6 [5],"9.35 upbm affinity estimate (log intensity, higher = more binding, comparable within an allelic series)"
GTTAAGTA,binding signal,NKX2-6 [4],"13.5 upbm affinity estimate (log intensity, higher = more binding, comparable within an allelic series)"
same,binding signal,NKX2-6 [5],"10.8 upbm affinity estimate (log intensity, higher = more binding, comparable within an allelic series)"
CGTCGGAC,binding signal,NKX2-6 [4],"9.07 upbm affinity estimate (log intensity, higher = more binding, comparable within an allelic series)"
same,binding signal,NKX2-6 [5],"9.37 upbm affinity estimate (log intensity, higher = more binding, comparable within an allelic series)"
CGTTTGCC,binding signal,NKX2-6 [4],"9.35 upbm affinity estimate (log intensity, higher = more binding, comparable within an allelic series)"
same,binding signal,NKX2-6 [5],"9.53 upbm affinity estimate (log intensity, higher = more binding, comparable within an allelic series)"
CCTTAAGA,binding signal,NKX2-6 [4],"12.4 upbm affinity estimate (log intensity, higher = more binding, comparable within an allelic series)"
same,binding signal,NKX2-6 [5],"10.1 upbm affinity estimate (log intensity, higher = more binding, comparable within an allelic series)"
ATACTTAG,binding signal,NKX2-6 [4],"13.1 upbm affinity estimate (log intensity, higher = more binding, comparable within an allelic series)"
same,binding signal,NKX2-6 [5],"10.4 upbm affinity estimate (log intensity, higher = more binding, comparable within an allelic series)"
AACACGCC,binding signal,NKX2-6 [4],"9.5 upbm affinity estimate (log intensity, higher = more binding, comparable within an allelic series)"
same,binding signal,NKX2-6 [5],"9.31 upbm affinity estimate (log intensity, higher = more binding, comparable within an allelic series)"
CGGGGGCC,binding signal,NKX2-6 [4],"9.04 upbm affinity estimate (log intensity, higher = more binding, comparable within an allelic series)"
same,binding signal,NKX2-6 [5],"9.04 upbm affinity estimate (log intensity, higher = more binding, comparable within an allelic series)"
CCGCGCGG,binding signal,NKX2-6 [4],"9.66 upbm affinity estimate (log intensity, higher = more binding, comparable within an allelic series)"
same,binding signal,NKX2-6 [5],"9.56 upbm affinity estimate (log intensity, higher = more binding, comparable within an allelic series)"
CGGCGGCC,binding signal,NKX2-6 [4],"9.64 upbm affinity estimate (log intensity, higher = more binding, comparable within an allelic series)"
same,binding signal,NKX2-6 [5],"9.33 upbm affinity estimate (log intensity, higher = more binding, comparable within an allelic series)"
CGGTGGCC,binding signal,NKX2-6 [4],"9.03 upbm affinity estimate (log intensity, higher = more binding, comparable within an allelic series)"
same,binding signal,NKX2-6 [5],"9.22 upbm affinity estimate (log intensity, higher = more binding, comparable within an allelic series)"
CCAAGGCA,binding signal,NKX2-6 [4],"9.52 upbm affinity estimate (log intensity, higher = more binding, comparable within an allelic series)"
same,binding signal,NKX2-6 [5],"9.42 upbm affinity estimate (log intensity, higher = more binding, comparable within an allelic series)"
AGCGGAGC,binding signal,NKX2-6 [4],"9.34 upbm affinity estimate (log intensity, higher = more binding, comparable within an allelic series)"
same,binding signal,NKX2-6 [5],"9.31 upbm affinity estimate (log intensity, higher = more binding, comparable within an allelic series)"
GGGCGGCA,binding signal,NKX2-6 [4],"9.62 upbm affinity estimate (log intensity, higher = more binding, comparable within an allelic series)"
same,binding signal,NKX2-6 [5],"9.36 upbm affinity estimate (log intensity, higher = more binding, comparable within an allelic series)"
CCGCGCAC,binding signal,NKX2-6 [4],"9.44 upbm affinity estimate (log intensity, higher = more binding, comparable within an allelic series)"
same,binding signal,NKX2-6 [5],"9.51 upbm affinity estimate (log intensity, higher = more binding, comparable within an allelic series)"
ACCAGAGC,binding signal,NKX2-6 [4],"9.39 upbm affinity estimate (log intensity, higher = more binding, comparable within an allelic series)"
same,binding signal,NKX2-6 [5],"9.5 upbm affinity estimate (log intensity, higher = more binding, comparable within an allelic series)"
ACCCAGGC,binding signal,NKX2-6 [4],"8.77 upbm affinity estimate (log intensity, higher = more binding, comparable within an allelic series)"
same,binding signal,NKX2-6 [5],"9.31 upbm affinity estimate (log intensity, higher = more binding, comparable within an allelic series)"
AAGTCATT,binding signal,NKX2-6 [4],"11.3 upbm affinity estimate (log intensity, higher = more binding, comparable within an allelic series)"
same,binding signal,NKX2-6 [5],"9.8 upbm affinity estimate (log intensity, higher = more binding, comparable within an allelic series)"
CCGTTGGC,binding signal,NKX2-6 [4],"9.2 upbm affinity estimate (log intensity, higher = more binding, comparable within an allelic series)"
same,binding signal,NKX2-6 [5],"9.41 upbm affinity estimate (log intensity, higher = more binding, comparable within an allelic series)"
CACGGGTC,binding signal,NKX2-6 [4],"9.25 upbm affinity estimate (log intensity, higher = more binding, comparable within an allelic series)"
same,binding signal,NKX2-6 [5],"9.31 upbm affinity estimate (log intensity, higher = more binding, comparable within an allelic series)"
GTTGATGA,binding signal,NKX2-6 [4],"10.9 upbm affinity estimate (log intensity, higher = more binding, comparable within an allelic series)"
same,binding signal,NKX2-6 [5],"9.75 upbm affinity estimate (log intensity, higher = more binding, comparable within an allelic series)"
